Source: PubChem BioAssay (Tox21)
Results filed as inconclusive are left out. Activity calls are given as the source filed them. Unless noted, the call rests on the fitted dose curve; in most records, active means well fitted curve in the direction sought with a large enough effect in the repeat runs; inconclusive means weak or mixed curves; inactive means no such curve, though single readings can be large; an effect the other way counts as inactive or inconclusive.

Experiments:
[1] = qHTS assay to identify small molecule antagonists of the estrogen receptor beta (ER-beta) signaling pathway - cell viability counter screen (AID 1259382);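 further: HEK293T cells carrying ER-beta-UAS-bla reporter stimulated with estradiol; series mostly up to about 92 µM; nearly all actives have a fitted effect of over 55% in size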
In short: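 In this multiplexed counter screen, cells were seeded at 2,000 per well in medium with 2% charcoal-stripped FBS and incubated 6 hr before compound and 1nM final E2 were added. Sixteen hours later, ATP-based luminescence reported viability.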

[2] = qHTS assay to identify small molecule agonists or antagonists of the thyroid stimulating hormone receptor (TSHR) signaling pathway - wild type cell line counter screen (AID 1259384; calls by dose curve)
In short: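 Counter screen in untransfected Hek293: compounds (15-point titration, triplicate) plus phosphodiesterase inhibitor Ro20-1724 added after 18 h plating; 30 min RT. Intracellular cAMP via competitive d2/cryptate immunoassay, 1 h incubation.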

[3] = qHTS assay to identify small molecule agonists of the estrogen receptor alpha (ER-alpha) signaling pathway in the presence of an antagonist - cell viability counter screen (AID 1259386);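 further: series mostly up to about 92 µM; cells exposed to compounds for 22 h at 37 °C before the viability read; nearly all actives have a fitted effect of over 30% in size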
In short: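 Viability counter screen using VM7Luc4E2 (full-length ER-alpha, four ERE-luciferase). The cells were treated with compounds alongside ICI-182,780 10.0nM for 22hr, and live-cell protease fluorescence was quantified with CellTiter-Fluor.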

[4] = molecular target: Progesterone receptor (Homo sapiens) (UniProt P06401); experiment: qHTS assay to identify small molecule agonists of the progesterone receptor (PR) signaling pathway (AID 1346784; calls by dose curve; further: nearly all actives have a fitted effect of over 30% in size)
Sequence of Progesterone receptor (Homo sapiens) (P06401 whole entry, looked up): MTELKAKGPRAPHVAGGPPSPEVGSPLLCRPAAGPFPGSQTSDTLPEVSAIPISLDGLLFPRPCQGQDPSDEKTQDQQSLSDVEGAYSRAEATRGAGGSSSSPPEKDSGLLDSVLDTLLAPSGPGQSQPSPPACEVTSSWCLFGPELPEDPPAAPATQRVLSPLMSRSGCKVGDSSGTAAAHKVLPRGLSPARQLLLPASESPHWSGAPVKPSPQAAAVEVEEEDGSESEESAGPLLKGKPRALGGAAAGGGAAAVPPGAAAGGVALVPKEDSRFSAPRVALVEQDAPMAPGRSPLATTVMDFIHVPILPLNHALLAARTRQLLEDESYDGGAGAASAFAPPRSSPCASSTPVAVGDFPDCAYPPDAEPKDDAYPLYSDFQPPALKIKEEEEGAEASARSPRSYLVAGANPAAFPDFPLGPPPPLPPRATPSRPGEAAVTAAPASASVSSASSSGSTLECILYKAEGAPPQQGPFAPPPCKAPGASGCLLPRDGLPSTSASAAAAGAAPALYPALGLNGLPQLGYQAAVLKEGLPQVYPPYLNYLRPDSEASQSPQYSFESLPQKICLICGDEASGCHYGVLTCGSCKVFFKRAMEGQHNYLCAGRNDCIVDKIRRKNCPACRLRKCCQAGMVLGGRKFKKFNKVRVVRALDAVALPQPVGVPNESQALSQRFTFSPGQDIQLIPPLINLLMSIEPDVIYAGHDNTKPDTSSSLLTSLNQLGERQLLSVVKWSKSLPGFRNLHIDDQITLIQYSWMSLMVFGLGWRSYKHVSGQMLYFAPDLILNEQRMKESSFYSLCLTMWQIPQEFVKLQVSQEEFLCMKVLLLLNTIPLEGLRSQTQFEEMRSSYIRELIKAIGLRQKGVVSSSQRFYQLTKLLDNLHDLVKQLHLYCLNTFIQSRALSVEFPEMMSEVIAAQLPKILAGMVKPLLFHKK
In short: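 Using charcoal-stripped serum (2%) to limit endogenous steroids, PR-UAS-bla HEK 293T cells received compounds for 16 hr at 37C after 6 hr plating; beta-lactamase FRET fluorescence was recorded following 2 hr substrate loading at room temperature.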

[5] = molecular target: Progesterone receptor (Homo sapiens) (UniProt P06401); experiment: qHTS assay to identify small molecule antagonists of the progesterone receptor (PR) signaling pathway (AID 1346795; active means well fitted inhibition curve with a large enough effect in the signal ratio in the repeat runs, not every such curve was filed as active; the % refers to the signal ratio)
In short: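 Inhibition of R5020-induced (1 nM final) beta-lactamase reporter signal in PR-UAS-bla HEK293T cells was scored by FRET fluorescence after overnight (16 hr) compound treatment.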

[6] = qHTS assay to identify small molecule agonists of the progesterone receptor (PR) signaling pathway - cell viability counter screen (AID 1346799; calls by dose curve; further: nearly all actives have a fitted effect of over 45% in size)
In short: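 Cytotoxicity in PR-bla HEK293T cells: 16 h compound, 37C; CellTiter-Glo added post-FRET read; luminescence after 30 min RT.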

[7] = qHTS assay to identify small molecule antagonists of the TGF-beta/Smad signaling pathway - cell viability counter screen (AID 1346824); further: nearly all actives have a fitted effect of over 50% in size
In short: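 Cytotoxicity counter-screen run in the same wells as the beta-lactamase Smad reporter read: CellTiter-Glo luminescence after 30 min at room temperature. HEK 293T SBE-bla cells had 5 hr compound exposure at 37 C with TGF-beta1 (0.25 ng/mL stock).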

[8] = qHTS assay to identify small molecule agonists of the TGF-beta/Smad signaling pathway - cell viability counter screen (AID 1346829); further: top concentration of the series differs between compounds; nearly all actives have a fitted effect of over 45% in size
In short: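 Compound-treated SBE-bla HEK 293T cells (5 hr, 37 C) were assessed for viability with CellTiter-Glo in parallel with the reporter read.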

[9] = qHTS assay to identify small molecule agonists of the TGF-beta/Smad signaling pathway (AID 1346859; active means well fitted activation curve with a large enough effect in the signal ratio in the repeat runs, not every such curve was filed as active; the % refers to the signal ratio; further: series mostly up to about 77 µM)
In short: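 Stable Smad binding element-beta-lactamase HEK 293T cells; 5 hr compound exposure at 37 C under 5% CO2; 2 hr room-temperature substrate step; fluorescence excited at 405 nm, collected at 460 nm and 530 nm.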

[10] = molecular target: Thyrotropin-releasing hormone receptor (Homo sapiens) (UniProt P34981); experiment: qHTS assay to identify small molecule antagonists of the thyrotropin-releasing hormone receptor (TRHR) signaling pathway (AID 1346877; active means well fitted inhibition curve with a large enough effect in the repeat runs, not every such curve was filed as active; further: series mostly up to about 51 µM)
Sequence of Thyrotropin-releasing hormone receptor (Homo sapiens) (P34981 whole entry, looked up): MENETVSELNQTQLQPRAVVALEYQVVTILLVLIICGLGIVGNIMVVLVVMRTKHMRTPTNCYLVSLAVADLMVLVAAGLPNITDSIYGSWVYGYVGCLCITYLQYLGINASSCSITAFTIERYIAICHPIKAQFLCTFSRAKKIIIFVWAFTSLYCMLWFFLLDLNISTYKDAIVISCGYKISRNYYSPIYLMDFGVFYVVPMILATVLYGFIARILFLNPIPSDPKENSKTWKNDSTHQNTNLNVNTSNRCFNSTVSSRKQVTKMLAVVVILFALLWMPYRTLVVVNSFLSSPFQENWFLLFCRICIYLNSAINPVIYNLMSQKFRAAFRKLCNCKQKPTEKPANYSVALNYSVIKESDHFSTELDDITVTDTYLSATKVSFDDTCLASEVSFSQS
In short: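 Following an 18 h incubation at 37 °C and a 2 h calcium dye load, TRHR-HEK293 cells were exposed to compound (5 min, room temperature) and challenged with TRH, 1 nM final.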

[11] = molecular target: Thyrotropin-releasing hormone receptor (Homo sapiens) (UniProt P34981); experiment: qHTS assay to identify small molecule agonists of the thyrotropin-releasing hormone receptor (TRHR) signaling pathway (AID 1346891; calls by dose curve;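 further: HEK293 cells expressing TRHR with calcium dye readout; series mostly up to about 58 µM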)
In short: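 In 1536-format, 1500 TRHR-Hek293 cells per well grew 18 h, took up calcium dye for 2 h at 37 °C, received compound, and were read kinetically; 15-point titrations, triplicates.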

[12] = Human pregnane X receptor (PXR) small molecule agonists, qHTS cell viability counter screen (AID 1346977); further: nearly all actives have a fitted effect of over 50% in size
In short: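 Readout is CellTiter-Fluor fluorescence from PXR-Luc HepG2 cells. Plated cells rested 5hr, then were treated with compounds for 24hr at 37C and 5% CO2, with reagent present during the last hour.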

[13] = Caspase-3/7 induction in HepG2 cells by small molecules, qHTS assay (AID 1346978); further: nearly all actives have a fitted effect of over 15% in size
In short: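 Caspase-3/7 induction was measured by Caspase-Glo 3/7 luminescence (30 min, room temperature) after a 17 hr compound exposure of wild-type HepG2 cells seeded at 2,000 per well and pre-incubated 5 hr.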

[14] = Caspase-3/7 induction in CHO-K1 cells by small molecules, qHTS cell viability counter screen (AID 1346979); further: nearly all actives have a fitted effect of over 35% in size
In short: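 To flag cytotoxic compounds, treated CHO-K1 wild-type cells were given CellTiter-Fluor at 16hr and read fluorescently after 1hr at 37C; the caspase-3/7 luminescence was measured in these same wells.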

[15] = Caspase-3/7 induction in CHO-K1 cells by small molecules, qHTS assay (AID 1346980); further: nearly all actives have a fitted effect of over 15% in size
In short: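 Luminescent Caspase-Glo 3/7 read (30min, room temperature) quantified apoptosis induction. Cells were wild-type CHO-K1, treated with compound for 17hr at 37 C and 5% CO2.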

[16] = Caspase-3/7 induction in HepG2 cells by small molecules, qHTS cell viability counter screen (AID 1346981); further: series mostly up to about 92 µM; nearly all actives have a fitted effect of over 30% in size
In short: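 Viability determined by CellTiter-Fluor fluorescence in HepG2 wells also used for the luminescent Caspase-Glo 3/7 read. Compounds were present for 16 hr at 37 C, 5% CO2 before reagent addition.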

[17] = molecular target: Nuclear receptor subfamily 1 group I member 2 (Homo sapiens) (UniProt O75469); experiment: Human pregnane X receptor (PXR) small molecule agonists, qHTS assay (AID 1346982); further: nearly all actives have a fitted effect of over 35% in size
Sequence of Nuclear receptor subfamily 1 group I member 2 (Homo sapiens) (O75469 whole entry, looked up): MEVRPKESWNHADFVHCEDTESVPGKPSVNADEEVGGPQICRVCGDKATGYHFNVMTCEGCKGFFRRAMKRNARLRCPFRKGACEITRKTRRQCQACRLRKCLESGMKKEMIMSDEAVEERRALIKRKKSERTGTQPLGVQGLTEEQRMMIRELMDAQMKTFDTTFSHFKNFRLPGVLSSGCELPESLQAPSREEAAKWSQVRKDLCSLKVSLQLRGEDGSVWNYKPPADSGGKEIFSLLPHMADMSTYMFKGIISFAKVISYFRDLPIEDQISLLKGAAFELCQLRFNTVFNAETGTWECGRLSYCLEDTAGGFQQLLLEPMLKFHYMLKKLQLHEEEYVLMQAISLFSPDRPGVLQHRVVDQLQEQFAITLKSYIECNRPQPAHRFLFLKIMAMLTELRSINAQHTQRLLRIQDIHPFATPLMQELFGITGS
In short: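 Compound-induced hPXR transactivation of a CYP3A4 luciferase reporter was scored in HepG2 PXR-Luc cells over 24 hr at 37 C, 5% CO2, by luminescence.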

[18] = qHTS assay to identify small molecule antagonists of the progesterone receptor (PR) signaling pathway - cell viability counter screen (AID 1346798); further: series mostly up to about 92 µM; nearly all actives have a fitted effect of over 50% in size
In short: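 ATP content as viability readout: CellTiter-Glo luminescence, 30 min room temperature, in PR-UAS-bla HEK293T cells after 16 hr compound/R5020 treatment at 37C and 5% CO2.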

[19] = molecular target: Thyrotropin receptor (Homo sapiens) (UniProt P16473); experiment: qHTS assay to identify small molecule antagonists of the thyroid stimulating hormone receptor (TSHR) signaling pathway (AID 1259385; calls by dose curve; further: nearly all actives have a fitted effect of over 20% in size)
Sequence of Thyrotropin receptor (Homo sapiens) (P16473 whole entry, looked up): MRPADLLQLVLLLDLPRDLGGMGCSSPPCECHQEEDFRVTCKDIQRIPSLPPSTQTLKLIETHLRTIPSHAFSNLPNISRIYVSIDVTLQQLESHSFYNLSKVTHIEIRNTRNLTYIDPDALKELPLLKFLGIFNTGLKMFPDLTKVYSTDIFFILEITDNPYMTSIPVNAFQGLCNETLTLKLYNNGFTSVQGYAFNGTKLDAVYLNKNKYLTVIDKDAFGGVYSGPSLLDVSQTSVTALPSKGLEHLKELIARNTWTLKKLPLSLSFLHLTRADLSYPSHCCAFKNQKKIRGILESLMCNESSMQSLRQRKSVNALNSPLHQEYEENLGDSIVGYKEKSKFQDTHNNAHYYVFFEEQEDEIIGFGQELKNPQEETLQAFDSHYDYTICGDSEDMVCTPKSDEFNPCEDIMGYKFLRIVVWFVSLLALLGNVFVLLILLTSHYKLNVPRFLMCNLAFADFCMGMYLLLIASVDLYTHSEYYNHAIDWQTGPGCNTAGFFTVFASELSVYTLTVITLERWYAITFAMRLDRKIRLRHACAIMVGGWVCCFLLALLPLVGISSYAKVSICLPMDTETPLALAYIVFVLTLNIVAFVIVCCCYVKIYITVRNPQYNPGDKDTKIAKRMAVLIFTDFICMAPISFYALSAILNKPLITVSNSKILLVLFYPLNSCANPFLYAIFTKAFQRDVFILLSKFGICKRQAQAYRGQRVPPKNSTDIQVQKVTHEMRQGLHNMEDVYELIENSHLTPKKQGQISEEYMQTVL
In short: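 Antagonist mode: compound-treated TSHR-expressing HEK293 cells were stimulated with 1.5 ng/mL TSH (final) in presence of Ro20-1724 for 30 min at RT. HTRF cAMP detection after 1 h; each compound tested at 15 concentrations, triplicate.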

Measured: Potency

O=S(=O)(O)SSS(=O)(=O)O
inactive: [1] | [2] | [3] | [4] | [5] | [6] | [7] | [8] | [9] | [10] | [11] | [12] | [13] | [14] | [15] | [16] | [17]

c1ccc(CNc2ncnc3nc[nH]c23)cc1
inactive: [1] | [2] | [3] | [4] | [5] | [18] | [7] | [8] | [9] | [10] | [11] | [13] | [14] | [15] | [16]

O=C(/C=C/c1ccccc1)NCCO
inactive: [1] | [2] | [19] | [3] | [6] | [7] | [8] | [9] | [10] | [12] | [13] | [16] | [17]

C=C[Si](C)(C)O[Si](C)(C)C=C
inactive: [1] | [2] | [19] | [3] | [4] | [18] | [7] | [8] | [9] | [12] | [13] | [14] | [15] | [16] | [17]

CC(C)COC(=O)COc1ccc(Cl)cc1Cl
inactive: [1] | [2] | [19] | [3] | [4] | [6] | [7] | [8] | [9] | [10] | [11] | [12] | [13] | [14] | [15] | [16] | [17]

Cc1ccc(S(=O)(=O)NC(=O)NC2CCCCCCC2)cc1
inactive: [1] | [2] | [19] | [4] | [18] | [6] | [7] | [8] | [9] | [10] | [11] | [12] | [13] | [15] | [16]

Nc1cc(S(=O)(=O)O)ccc1S(=O)(=O)O
inactive: [1] | [2] | [19] | [3] | [5] | [18] | [6] | [7] | [8] | [9] | [10] | [11] | [12] | [14] | [15] | [16] | [17]

O=C(O)/C=C/c1ccccc1
inactive: [1] | [2] | [19] | [4] | [5] | [18] | [6] | [7] | [8] | [9] | [10] | [11] | [12] | [13] | [14] | [15] | [16] | [17]
